This is an account of results in PubChem BioAssay (Tox21).

Test [1] addresses Acetylcholinesterase (Homo sapiens) (UniProt P22303). Put plainly: Acetylcholinesterase (AChE) small molecule antagonists: colormetric cell-based qHTS assay (AID 1347395). Note: nearly all actives have a fitted effect of over 30% in size. The gist of the method:
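Neuroblastoma line SH-SY5Y supplied the enzyme; cells were preincubated with compound for 30 min at 37 C and 5% CO2. Acetylthiocholine with DTNB was then added for 90 min at 37 C, and thiocholine was measured by colour.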

For test [2] the target is unchanged. Briefly: Acetylcholinesterase (AChE) small molecule antagonists: enzyme-based qHTS assay (AID 1347397). Note: nearly all actives have a fitted effect of over 55% in size. Note: potency is the fitted concentration of half-maximal effect. The note with it: Potency: AChE enzyme activity inhibition; outcome: AChE enzyme activity inhibition. The gist of the method:
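In this quantitative HTS, compounds from the Tox21 10K collection were preincubated 30 min at ambient temperature with recombinant human AChE dispensed at 50 mU/mL. Hydrolysis of acetylthiocholine was then followed for 10 min by DTNB colour development.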
Background: In qHTS, concentration-response curves come from the screen itself.

Test [3] has the same target. Put plainly: Acetylcholinesterase (AChE) small molecule antagonists: fluorescence cell-based qHTS assay (AID 1347398). Note: nearly all actives have a fitted effect of over 50% in size. The note with it: Potency: AChE activity; outcome: AChE activity. In a few lines: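 Cells (SH-SY5Y) attached overnight, were dosed with compound or DMSO vehicle for 30 min at 37 C, and then incubated 40 min at room temperature with acetylthiocholine and Thiolite Green; green fluorescence indexed AChE activity.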

Test [4] shares this target. Briefly: Acetylcholinesterase (AChE) small molecule antagonists: enzyme-based qHTS assay with human liver microsomes (AID 1347399). Note: nearly all actives have a fitted effect of over 60% in size. The settings on record: Potency: qHTS inhibition; outcome: qHTS inhibition. In a few lines: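 Recombinant human AChE (50 mU/mL in the enzyme mix) and human liver microsomes (0.25 mg/mL final) were preincubated with compound and NADPH (0.25 mg/mL final) for 30 min at 37 C. Acetylthiocholine/DTNB was then added; thiocholine was read colorimetrically after 10 min at room temperature.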

“And” between values parts separate entries of the source, which are not always exact repeats. Equal entries are not always repeated. Results filed as inconclusive are left out. The source made the active and inactive calls. Calls come from the whole dose curve.

Acetylcholinesterase (Homo sapiens), sequence (P22303 whole entry, looked up): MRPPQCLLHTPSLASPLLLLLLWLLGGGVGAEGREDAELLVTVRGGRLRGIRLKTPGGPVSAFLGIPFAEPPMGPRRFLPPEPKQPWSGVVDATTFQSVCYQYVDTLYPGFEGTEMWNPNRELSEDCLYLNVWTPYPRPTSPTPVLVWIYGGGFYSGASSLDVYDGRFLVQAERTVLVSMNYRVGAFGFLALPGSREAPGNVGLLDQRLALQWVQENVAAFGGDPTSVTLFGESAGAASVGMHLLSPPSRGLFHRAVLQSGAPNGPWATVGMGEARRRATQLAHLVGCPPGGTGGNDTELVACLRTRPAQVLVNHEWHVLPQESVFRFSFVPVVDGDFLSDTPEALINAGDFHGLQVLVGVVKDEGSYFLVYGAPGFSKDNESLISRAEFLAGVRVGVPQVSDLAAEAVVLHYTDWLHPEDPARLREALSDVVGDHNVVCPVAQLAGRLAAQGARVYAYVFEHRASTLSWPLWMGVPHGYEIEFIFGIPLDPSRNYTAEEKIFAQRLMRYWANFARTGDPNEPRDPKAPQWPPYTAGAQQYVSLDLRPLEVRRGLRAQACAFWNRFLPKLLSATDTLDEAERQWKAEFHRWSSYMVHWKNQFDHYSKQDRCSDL

In the case of `CC1(C)S[C@@H]2[C@H](NC(=O)C(C(=O)O)c3ccccc3)C(=O)N2[C@H]1C(=O)O` (stereo not given in full), the Potency result in test [1], in test [2], in test [3] and in test [4] was “inactive” in each case.
On to `O=C1OCCO1`, for which the Potency result in test [1], in test [2], in test [3] and in test [4] was “inactive” throughout.
Regarding `CC(=O)c1nccs1`, the Potency result in test [1], in test [2], in test [3] and in test [4] was “inactive” in each case.
Consider `CC1(O)CSC(C)(O)CS1` (stereo not given), for which the Potency result in test [1], in test [2], in test [3] and in test [4] was “inactive” each time.
`CCCCCCCCCCCCOC(=O)c1cc(O)c(O)c(O)c1`: the Potency entry in test [1], in test [3] and in test [4] was “inactive” throughout. Also, the Potency in test [2] is 35.4 µM (active) and 39.9 µM (active).
Consider `C=Cc1c(C)c2cc3[nH]c(cc4nc(cc5nc(cc1[nH]2)C(C)=C5CCC(=O)O)C(CCC(=O)O)=C4C)c(C)c3C=C`, for which the Potency result in test [1], in test [2], in test [3] and in test [4] was “inactive” in each case.
As to `OCC#CCO`, the Potency entry in test [1], in test [2], in test [3] and in test [4] was “inactive” each time.
As to `CCOC(=O)C(C)Oc1ccc(Oc2cnc3cc(Cl)ccc3n2)cc1` (stereo not given), the Potency result in test [1], in test [2], in test [3] and in test [4] was “inactive” in each case.
Take `Cc1cccc2sc(N)nc12`: the Potency result in test [1], in test [2], in test [3] and in test [4] was “inactive” in each case.
In the case of `Nc1ccc(O)cc1`, the Potency result in test [1], in test [2], in test [3] and in test [4] was “inactive” in each case.
As to `CC(=O)OC[C@H]1O[C@@](COC(C)=O)(O[C@H]2O[C@H](COC(C)=O)[C@@H](OC(C)=O)[C@H](OC(C)=O)[C@H]2OC(C)=O)[C@@H](OC(C)=O)[C@@H]1OC(C)=O`, the Potency entry in test [1], in test [2], in test [3] and in test [4] was “inactive” each time.
For `CC(C)c1ccccc1O`, the Potency entry in test [1], in test [2], in test [3] and in test [4] was “inactive” throughout.
Consider `Cc1cc(N)no1`, for which the Potency result in test [1], in test [2], in test [3] and in test [4] was “inactive” in each case.
For the compound `CCCCNc1c(C(=O)OCC)c(C)nc2c1cnn2CC`, the Potency entry in test [1], in test [2], in test [3] and in test [4] was “inactive” each time.
In the case of `CC1CC(C)C(=O)C1=O` (stereo not given), the Potency entry in test [1], in test [2], in test [3] and in test [4] was “inactive” throughout.
Regarding `OCCN(CCO)c1cccc(Cl)c1`, the Potency entry in test [1], in test [2], in test [3] and in test [4] was “inactive” each time.
For `OC[C@H]1O[C@@H]2O[C@H]3[C@H](O)[C@@H](O)[C@@H](O[C@H]4[C@H](O)[C@@H](O)[C@@H](O[C@H]5[C@H](O)[C@@H](O)[C@@H](O[C@H]6[C@H](O)[C@@H](O)[C@@H](O[C@H]7[C@H](O)[C@@H](O)[C@@H](O[C@H]8[C@H](O)[C@@H](O)[C@@H](O[C@H]1[C@H](O)[C@H]2O)O[C@@H]8CO)O[C@@H]7CO)O[C@@H]6CO)O[C@@H]5CO)O[C@@H]4CO)O[C@@H]3CO`, the Potency result in test [1], in test [2], in test [3] and in test [4] was “inactive” each time.
On to `O=c1[nH]c2cc(C(F)(F)F)c(N3CCOCC3)cc2n(CP(=O)(O)O)c1=O`, for which the Potency entry in test [1], in test [2], in test [3] and in test [4] was “inactive” in each case.
For the compound `OCCN1CCN(CCCN2c3ccccc3C=Cc3ccccc32)CC1`, the Potency result in test [1], in test [2], in test [3] and in test [4] was “inactive” in each case.
On to `Nc1cc(Cl)cc(S(=O)(=O)O)c1O`, for which the Potency result in test [1], in test [2], in test [3] and in test [4] was “inactive” each time.
For the compound `CC/C=C(\C(=O)N[C@@H]1C(=O)N2C(C(=O)OCOC(=O)C(C)(C)C)=C(COC(N)=O)CS[C@H]12)c1csc(N)n1`, the Potency result in test [1], in test [2], in test [3] and in test [4] was “inactive” throughout.
`O=C1CCCCCN1SSN1CCCCCC1=O`: the Potency entry in test [1], in test [2], in test [3] and in test [4] was “inactive” throughout.
As for `CCCCCCCCCCCCCCCCCCOCC(O)CO` (stereo not given), the Potency entry in test [1], in test [2], in test [3] and in test [4] was “inactive” each time.
Turning to `O=S(=O)(O)c1cccc(S(=O)(=O)O)c1`, the Potency entry in test [1], in test [2], in test [3] and in test [4] was “inactive” each time.
For `O=c1c(O)c(O)c1=O`, the Potency result in test [1], in test [2], in test [3] and in test [4] was “inactive” throughout.
In the case of `Cc1ccc(C(C)C)cc1O`, the Potency result in test [1], in test [2], in test [3] and in test [4] was “inactive” each time.
For the compound `BrC(Br)C(Br)Br`, the Potency entry in test [1], in test [2], in test [3] and in test [4] was “inactive” in each case.
In the case of `CCC(CC)C(=O)O`, the Potency result in test [1], in test [2], in test [3] and in test [4] was “inactive” in each case.
As to `CC(C)N(c1ccccc1)C(C)C`, the Potency result in test [1], in test [2], in test [3] and in test [4] was “inactive” each time.
Take `O[C@@H](c1cc(C(F)(F)F)nc2c(C(F)(F)F)cccc12)[C@H]1CCCCN1`: the Potency entry in test [1], in test [2], in test [3] and in test [4] was “inactive” each time.
Turning to `CCCCCCCCCCCCCCCCCC(=O)OCC(CC)CCCC` (stereo not given), the Potency result in test [1], in test [2], in test [3] and in test [4] was “inactive” in each case.
Take `CC(C)NCC(O)c1cc(O)cc(O)c1` (stereo not given): the Potency entry in test [1], in test [2], in test [3] and in test [4] was “inactive” each time.
For the compound `CC(=O)C1C(=O)C=C(C)OC1=O` (stereo not given), the Potency entry in test [1], in test [2], in test [3] and in test [4] was “inactive” each time.
Turning to `COC(=O)c1ccc(C(=O)O)cc1`, the Potency entry in test [1], in test [2], in test [3] and in test [4] was “inactive” each time.
With `C[C@H]1C[C@H]2[C@@H]3CCC4=CC(=O)C=C[C@]4(C)[C@@]3(Cl)[C@@H](O)C[C@]2(C)[C@@]1(O)C(=O)CO`, the Potency entry in test [1], in test [2], in test [3] and in test [4] was “inactive” each time.
Take `CCCOC(C)=O`: the Potency result in test [1], in test [2], in test [3] and in test [4] was “inactive” each time.
Consider `CCOc1ccc(NC(C)=O)cc1N`, for which the Potency result in test [1], in test [2], in test [3] and in test [4] was “inactive” each time.
As for `O=C1OC2(c3ccccc31)c1cc(Br)c(O)c(Br)c1Oc1c2cc(Br)c(O)c1Br`, the Potency entry in test [1], in test [2], in test [3] and in test [4] was “inactive” throughout.
Regarding `COc1ccc(N=[N+]([O-])c2ccc(OC)cc2)cc1`, the Potency entry in test [1], in test [2], in test [3] and in test [4] was “inactive” in each case.
For `CCCCOC(=O)CCCCCCCCC(=O)OCCCC`, the Potency entry in test [1], in test [2], in test [3] and in test [4] was “inactive” each time.
Take `Cc1c(Cl)cccc1Cl`: the Potency entry in test [1], in test [2], in test [3] and in test [4] was “inactive” throughout.
`COc1cccc(OC)c1O`: the Potency result in test [1], in test [2], in test [3] and in test [4] was “inactive” each time.
For the compound `CC(=O)OCCOCCOCCOC(C)=O`, the Potency result in test [1], in test [2], in test [3] and in test [4] was “inactive” throughout.
In the case of `CCCCCC(C)=O`, the Potency entry in test [1], in test [2], in test [3] and in test [4] was “inactive” each time.
For the compound `CC/C(C)=N\O[Si](C)(O/N=C(\C)CC)O/N=C(\C)CC`, the Potency entry in test [1], in test [2], in test [3] and in test [4] was “inactive” throughout.
As to `O=C(O)c1snc(Cl)c1Cl`, the Potency result in test [1], in test [2], in test [3] and in test [4] was “inactive” each time.
Consider `CCCC(C)C(=O)O` (stereo not given), for which the Potency result in test [1], in test [2], in test [3] and in test [4] was “inactive” throughout.
Turning to `NC(=O)CC[C@@H]1NC(=O)[C@H](Cc2ccccc2)NC(=O)[C@H](Cc2ccc(O)cc2)NC(=O)CCSSC[C@@H](C(=O)N2CCC[C@H]2C(=O)N[C@@H](CCCN=C(N)N)C(=O)NCC(N)=O)NC(=O)[C@H](CC(N)=O)NC1=O`, the Potency entry in test [1], in test [2], in test [3] and in test [4] was “inactive” each time.
Turning to `[Cl][Dy]([Cl])[Cl]`, the Potency entry in test [1], in test [2], in test [3] and in test [4] was “inactive” each time.
As for `COc1cc(CCC(C)=O)ccc1O`, the Potency entry in test [1], in test [2], in test [3] and in test [4] was “inactive” in each case.
Take `COC(=O)c1ccc([N+](=O)[O-])cc1`: the Potency result in test [1], in test [2], in test [3] and in test [4] was “inactive” in each case.
`C=C[C@](C)(O)CC[C@@H]1[C@@]2(C)CCCC(C)(C)[C@@H]2CC[C@@]1(C)O`: the Potency result in test [1], in test [2], in test [3] and in test [4] was “inactive” throughout.
As to `COc1ccc(-c2coc3cc(O)cc(O)c3c2=O)cc1`, the Potency entry in test [1], in test [2], in test [3] and in test [4] was “inactive” throughout.
Turning to `COc1cc(C)cc(O)c1`, the Potency result in test [1], in test [2], in test [3] and in test [4] was “inactive” in each case.
On to `COC(=O)c1ccccc1O`, for which the Potency entry in test [1], in test [2], in test [3] and in test [4] was “inactive” each time.
As for `CCOC(=O)c1ccc(O)cc1`, the Potency entry in test [1], in test [2], in test [3] and in test [4] was “inactive” each time.
For `CO[C@@]1(NC(=O)Cc2cccs2)C(=O)N2C(C(=O)O)=C(COC(N)=O)CS[C@@H]21`, the Potency result in test [1], in test [2], in test [3] and in test [4] was “inactive” in each case.
For the compound `COc1cc(C)ccc1O`, the Potency result in test [1], in test [2], in test [3] and in test [4] was “inactive” each time.
In the case of `COS(C)(=O)=O`, the Potency entry in test [1], in test [2], in test [3] and in test [4] was “inactive” in each case.
Turning to `CC(C)CCCCCOC(=O)CCS`, the Potency result in test [1], in test [2], in test [3] and in test [4] was “inactive” each time.
